About 2,900 (47%) of roughly 6,200 compounds were called active. Rule as the data show it: active = inhibition above about 50%; inactive = the rest. So high a share suggests a set chosen from earlier hits. The list shows a part of the results.
Experiment: Mycobacterium tuberculosis growth inhibition, primary screen (AID 1259343)
Details: inhibition: at 10 µM, hits give high values; outcome: 10 uM

Row | Compound | inhibition
1 | Cc1ccc(S(=O)(=O)NC(=O)c2ccccc2)cc1C(C)C | 72.5% (active)
2 | Cc1c(C(=O)NCc2ccc(Cl)c(Cl)c2)sc(=O)n1Cc1ccccc1F | -10.2% (inactive)
3 | c1ccc(-c2noc3nc(OCc4ccccn4)ccc23)cc1 | 50.7% (active)
4 | CCNc1nc(C(=O)N(C)Cc2ccc(Br)o2)cs1 | 8.37% (inactive)
5 | COc1ccc2c(c1)OCC(C(=O)NS(=O)(=O)c1cccs1)C2 (stereo unspecified) | 99.9% (active)
6 | COc1cccc(-c2nc3ccc(-c4cccc(Cl)c4)cn3c2CN2CCNCC2)c1 | 23.2% (inactive)
7 | O=C(CSc1nnc(SCC(=O)NC2CCCC2)s1)NC1CCCC1 | -2.28% (inactive)
8 | CS(=O)(=O)c1nnnn1-c1ccccc1Cl | 95.7% (active)
9 | CC(C)(C)n1nc(C2CC2)cc1C(=O)NCC1Cc2ccccc2O1 (stereo unspecified) | -7.17% (inactive)
10 | CCc1cc2c(N3CCCCC3)ncnc2s1 | 46.7% (inactive)
11 | CC(C)OC(=O)c1ccc(NC(=O)CCCC(=O)O)cc1 | 50.8% (active)
12 | Cc1ccc(S(=O)(=O)N=[N+]([O-])C2([N+](=O)[O-])COC(C)OC2)cc1 (stereo unspecified) | 102% (active)
13 | Cc1ccc(NC(=O)CN2CSCC2=O)cc1OCC(F)F | 81.5% (active)
14 | c1csc(Cn2nnnc2Sc2ncnc3sccc23)c1 | -23.8% (inactive)
15 | Cc1cc(Br)c(NC(=O)CN(C)Cc2nc3ccccc3s2)c(Br)c1 | 84.4% (active)
16 | COc1ccc(/C=C2\C=C(c3ccccc3)N(c3ccc4ccccc4c3)C2=O)cc1 | 74.9% (active)
17 | CC1(C(=O)NCc2cccc3ccccc23)CCN1CCCc1ccccc1 (stereo unspecified) | 32.3% (inactive)
18 | CC(C)(C)c1ccc(-c2ccnc3nc(N4CCN(C(=O)c5ccc([N+](=O)[O-])o5)CC4)nn23)cc1 | 74.3% (active)
19 | CCCc1ncc(CN2CCCC(C(=O)Nc3ccc(-c4cccc(OC)c4)cc3)C2)cn1 (stereo unspecified) | 68.2% (active)
20 | O=C(CCl)Nc1nc(-c2ccccc2Cl)cs1 | 97.7% (active)
21 | Fc1ccc(COc2ccc(-c3nnco3)cc2)c(Cl)c1 | 55.8% (active)
22 | Cc1ccc(C)c2[nH]c(=O)c(CCNC(=S)NCCc3ccccc3)cc12 | 51.5% (active)
23 | CC(=O)NCc1ccc(C(=O)Nc2ccc(Br)c(C)c2)cc1 | 93.7% (active)
24 | O=C(C1c2ccccc2Oc2ccccc21)N(C(=O)N1CCCCC1)c1ccccc1 | 3.02% (inactive)
25 | CN1/C(=C/C(=O)Nc2ccc(Cl)cc2)C(C)(C)c2ccccc21 | 1.72% (inactive)
26 | NC1=NC(=O)C(CC(=O)Nc2ccc(SC(F)(F)C(F)(F)C(F)(F)F)cc2)S1 (stereo unspecified) | 35.5% (inactive)

Row | Compound | inhibition
27 | Fc1ccccc1CNCC1(c2ccnc(-c3ccc(Cl)cc3)c2)CC1 | 44% (inactive)
28 | CC(C)(C)C1CCc2c(C(=O)N/N=C\c3ccoc3)csc2C1 (stereo unspecified) | 79.8% (active)
29 | Fc1ccccc1Cn1nnc(-c2ccc(Br)cc2)n1 | 94.7% (active)
30 | Cc1ncsc1CCOC(=O)CC12CC3CC(CC(C3)C1)C2 | 103% (active)
31 | c1ccc(-c2nc3c(c(N4CCN(Cc5cccc6cccnc56)CC4)n2)CCC3)cc1 | 31.1% (inactive)
32 | CN(Cc1ccc(Cl)s1)S(=O)(=O)c1ccc(Cl)cc1 | 73.6% (active)
33 | Fc1ccccc1CON=C1CCN(c2ncccn2)CC1 | 83.5% (active)
34 | N#Cc1cccc(S(=O)(=O)Oc2ccc(F)c(F)c2)c1 | 100% (active)
35 | CCOC(=O)CSc1ncnc2c1nnn2-c1ccc(OC)cc1 | 3.35% (inactive)
36 | O=C(O)c1cn(Cc2cccc(F)c2)nc1OCc1cccc(F)c1 | 29.7% (inactive)
37 | Fc1ccc(NN=Cc2ccc(F)c(F)c2)c(F)c1 | 40.3% (inactive)
38 | OC(c1ccc(Cl)cc1)c1ccc(OC(F)F)cc1 (stereo unspecified) | 19.4% (inactive)
39 | CCCCC(CC)CN=C(N)NC(N)=NCCCCCCN=C(N)NC(N)=NCC(CC)CCCC (stereo unspecified) | 94.5% (active)
40 | Cc1ccc(OCC(O)Cn2c(C)cc(=O)n3ncnc23)cc1 (stereo unspecified) | -1.37% (inactive)
41 | CC(=NNC(=S)NC(C)C)c1ccc2c(c1)OCCO2 | 88.1% (active)
42 | Cc1cc(S(=O)(=O)Nc2ccc(F)c(Cl)c2)c(C)s1 | 30.5% (inactive)
43 | COCCOc1nc(-c2ccc(C(F)(F)F)cc2)n(-c2ccc(NC(=O)C(Cl)c3ccccc3)cc2)n1 (stereo unspecified) | 19.5% (inactive)
44 | O=C(O)c1csc(-c2ccc(Cl)cc2Cl)n1 | 39.2% (inactive)
45 | COc1ccc(OC)c2c1CN(C1CCCc3ccccc31)CC2O (stereo unspecified) | 95.8% (active)
46 | O=S(=O)(NCc1ncc(-c2ccccc2)o1)N1CCCCCC1 | 58.4% (active)
47 | O=C(NCC(O)COc1ccc(C(F)(F)F)cc1)c1ccccc1Cl (stereo unspecified) | 22.8% (inactive)
48 | O=C(Nc1nc(CN2CCCCC2)cs1)c1cc(F)cc(F)c1 | -30.9% (inactive)
49 | CC(C)N1C(=O)C(=NN2C(=O)CSC2=S)c2ccccc21 | -42.2% (inactive)
50 | CCCc1cc(=O)[nH]c(-n2nc(C)cc2NC(=O)CC(c2ccccc2)c2ccccc2)n1 | 101% (active)
51 | CCOc1ccc2cc(C(=O)C(C#N)C(=O)c3ccsc3)[nH]c2c1 (stereo unspecified) | 12.1% (inactive)
52 | CCOC(=O)NC(=O)COC(=O)C1(Cc2ccccc2)CCCCC1 | 51.4% (active)

Row | Compound | inhibition
53 | FC(F)(F)c1ccnc(NCC2COc3ccccc3O2)n1 (stereo unspecified) | 96.6% (active)
54 | O=C(COc1ccccc1F)Nc1ccc2c(c1)OC(F)(F)O2 | 21.4% (inactive)
55 | Cc1cc(C)c(S(=O)(=O)Nc2nc(C(F)(F)F)cs2)c(C)c1 | 78.7% (active)
56 | Fc1ccc(-n2cc(-c3ccnc(NCc4ccco4)n3)cn2)cc1 | 18.7% (inactive)
57 | Cc1ccc(-n2nc3c(c2NC(=O)/C=C\c2ccccc2)CSC3)cc1 | 84% (active)
58 | CC(C)c1cc(-n2ccnc2)n2ncc(-c3ccccc3)c2n1 | inactive
59 | COCC(O)CN(C)C(=O)c1ccc(Oc2cccc(Br)c2)nc1 (stereo unspecified) | 85% (active)
60 | CN(C)P(=NC(=S)Nc1ccc(SC(F)F)cc1)(c1ccncc1)N(C)C | inactive
61 | COc1ccc(CCNC(=O)c2cnc(C)cn2)cc1OC | 41.9% (inactive)
62 | CC(C)CC1=NN(C(=O)c2cccc(Br)c2)C(O)(C(F)(F)F)C1 (stereo unspecified) | 23% (inactive)
63 | COc1ccccc1Cn1c(C)c(C(=O)NCc2ccccc2C(F)(F)F)sc1=O | 15.1% (inactive)
64 | CCNC(=S)NN=C(C)c1cccs1 | 101% (active)
65 | O=C(Nc1ccc(-c2ccco2)cc1)C1CCCN(Cc2coc3ccccc3c2=O)C1 (stereo unspecified) | 31.3% (inactive)
66 | COCCCNC(=O)CSc1nnc(Nc2ccccc2Cl)s1 | 80.1% (active)
67 | COc1ccc(NCC(=O)NCC(F)(F)F)cc1Cl | 95.5% (active)
68 | O=C(O)C1Nc2ccc(Br)cc2C2C=CCC12 (stereo unspecified) | 84.2% (active)
69 | COc1ccc(Cl)c(NS(=O)(=O)c2cnc(Cl)n2C)c1 | 25.9% (inactive)
70 | OCC1(CCCc2ccccc2)CCN(Cc2cc(Cl)ccc2O)CC1 | 38.5% (inactive)
71 | CC(C)c1cc(=O)[nH]c(-n2nc(-c3cccs3)cc2NC(=O)c2ccc(F)cc2F)n1 | 99.7% (active)
72 | O[N+]1=CC=CCC1=S.On1ccccc1=S.[Zn] | 102% (active)
73 | O=C(O)C1C2C=CC(C2)C1C(=O)Nc1nc(-c2ccc(Cl)s2)cs1 (stereo unspecified) | 35.5% (inactive)
74 | Cc1ccc(C2(CCN)CCOC(C(C)C)C2)cc1 (stereo unspecified) | 80.7% (active)
75 | Brc1ccccc1C1N=C(c2ccccc2)NO1 (stereo unspecified) | 67.1% (active)
76 | Cn1c(=O)c([N+](=O)[O-])c(N2CCN(Cc3ccc(Cl)cc3Cl)CC2)c2ccccc21 | 40.7% (inactive)
77 | O=C(NCCc1cccc(C(F)(F)F)c1)c1ccc(CSc2ncn[nH]2)o1 | 36.7% (inactive)
78 | O=C(c1scc2c1CCCC2)N1CCCC1 | 16.9% (inactive)

Row | Compound | inhibition
79 | Cc1cccc(C)c1OC1CCN(c2cncc(C(N)=O)n2)CC1 | 95.8% (active)
80 | COc1cccc(Nc2nc(C(N)CCc3ccccc3)cs2)n1 (stereo unspecified) | 82.2% (active)
81 | c1ccc(Cn2cc(CN3CCN(c4ncccn4)CC3)c(-c3cc4ccccc4o3)n2)cc1 | inactive
82 | Fc1ccccc1COc1ccccc1CNc1nn[nH]n1 | 57.1% (active)
83 | Cc1cccc(-c2cccc(CNC(=O)c3ccc(=O)[nH]n3)c2)c1 | 18.8% (inactive)
84 | O=C(NCCC(=O)N1CCOC(COCc2ccc(F)cc2Cl)C1)OCc1ccccc1 (stereo unspecified) | 61% (active)
85 | CCOC(=O)C(CC)Sc1ncnc2c1nnn2-c1ccc(F)cc1 (stereo unspecified) | 36.5% (inactive)
86 | CC(C)c1cc(C(=O)N2CCOC(CCc3ccccc3)C2)no1 (stereo unspecified) | 56.6% (active)
87 | COC(=O)c1ccc(N2CN=C(c3ccc(C)cc3)NC2=S)cc1 | 87.5% (active)
88 | CCn1nc(NC(C)=O)c2cc3ccc(C)cc3nc21 | -33.9% (inactive)
89 | NC(=S)Nc1ccc(F)cc1 | 52.9% (active)
90 | Nc1nc(-c2cc(F)ccc2F)cs1 | 77.2% (active)
91 | N#Cc1ccc(NC2CCN(c3ncccn3)CC2)cc1C(F)(F)F | 26.1% (inactive)
92 | CCN1CC(CN(C)C(=O)Nc2nc3ccccc3s2)Oc2ccccc21 (stereo unspecified) | 12.4% (inactive)
93 | Cc1oc2nc[nH]c(=O)c2c1C(=O)Nc1ccc(C(C)(C)C)cc1 | 39.2% (inactive)
94 | O=C(Cn1cnc([N+](=O)[O-])n1)Nc1cc(Oc2cccc(Cl)c2)cc([N+](=O)[O-])c1 | -2.49% (inactive)
95 | CCCCSc1nsc(NC(C)=O)n1 | 71.7% (active)
96 | CCCC(=O)N1CCCC1C(=O)Nc1ccc(-c2ccccc2)nn1 (stereo unspecified) | -13% (inactive)
97 | Cn1c(=NN=C2CC3CC=CC23)sc2ccccc21 (stereo unspecified) | 102% (active)
98 | COc1ccc(Cl)cc1C(=O)Nc1cc(-c2cccs2)nn1-c1nc(C)cc(=O)[nH]1 | 96.4% (active)
99 | O=[N+]([O-])c1ccc(C=Nn2cnn(Cc3ccccc3Cl)c2=S)o1 | 43.5% (inactive)
100 | CC(C)c1cc(=O)[nH]c(-n2nc(-c3cccs3)cc2N)n1 | 1.53% (inactive)
101 | O=C(O)c1cc(-c2ccccc2F)nc2cc(-c3ccc(Cl)cc3)nn12 | 88.1% (active)
